The text below walks through data of PubChem BioAssay (EPA / NIEHS).

Assay [1] can be described thus: ATG_M_32_XSP1: Attagene TRANS-FACTORIAL Multi-Species (XSP1) HepG2 Assay for M32 Transcription Factor (Internal Marker) (AID 2283799). The method, boiled down: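 HepG2 cells transiently transfected with multi-species TRANS reporter units, dosed 24 h with 3 nM 6-alpha-fluorotestosterone present. Internal-marker reporter mRNA quantified by RT-PCR and capillary electrophoresis; positive-direction fit versus DMSO.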

The target of assay [2] is Peroxisome proliferator-activated receptor gamma (Homo sapiens) (UniProt P37231). Description: ATG_hPPARg_XSP1: Attagene TRANS-FACTORIAL Multi-Species (XSP1) HepG2 Assay for human Peroxisome Proliferator-activated Receptor gamma (PPARg) (AID 2283800). The method in brief: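 HepG2 cells transiently transfected with GAL4-UAS reporter units carrying chimeric NR-Gal4 proteins; 3 nM 6-alpha-fluorotestosterone present. After 24 h dosing, reporter mRNA quantified by RT-PCR and capillary electrophoresis; gain of signal relative to DMSO.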
Chain of Peroxisome proliferator-activated receptor gamma (Homo sapiens) (P37231 whole entry, looked up, the tested form may be a part): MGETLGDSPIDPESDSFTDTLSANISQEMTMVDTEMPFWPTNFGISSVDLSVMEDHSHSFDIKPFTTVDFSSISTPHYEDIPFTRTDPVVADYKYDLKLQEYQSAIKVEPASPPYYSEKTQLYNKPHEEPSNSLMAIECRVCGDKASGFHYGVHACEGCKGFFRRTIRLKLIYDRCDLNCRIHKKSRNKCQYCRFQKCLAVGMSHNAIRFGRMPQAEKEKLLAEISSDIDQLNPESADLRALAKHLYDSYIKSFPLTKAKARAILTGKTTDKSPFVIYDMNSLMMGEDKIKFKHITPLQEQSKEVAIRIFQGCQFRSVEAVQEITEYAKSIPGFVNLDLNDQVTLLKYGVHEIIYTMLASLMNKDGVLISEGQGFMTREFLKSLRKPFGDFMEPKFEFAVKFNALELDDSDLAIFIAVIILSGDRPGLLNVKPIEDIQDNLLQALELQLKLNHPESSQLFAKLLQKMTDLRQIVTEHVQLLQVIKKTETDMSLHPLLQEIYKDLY

Assay [3] has as its system zebrafish Peroxisome Proliferator-activated Receptor gamma (PPARg), gene 557037. Kind of assay: ATG_zfPPARg_XSP1: Attagene TRANS-FACTORIAL Multi-Species (XSP1) HepG2 Assay for zebrafish Peroxisome Proliferator-activated Receptor gamma (PPARg) (AID 2283801). The method in brief:
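HepG2 cells transiently transfected with GAL4-UAS reporter units including a zebrafish PPARg–GAL4 chimera, dosed 24 h with 3 nM 6-alpha-fluorotestosterone present. Reporter mRNA quantified by RT-PCR, FAM labelling, HpaI digestion and capillary electrophoresis; induction versus DMSO.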

Assay [4] concerns the target mouse Peroxisome Proliferator-activated Receptor gamma (PPARg), Pparg (gene 19016) (UniProt P37238). Description: ATG_mPPARg_XSP1: Attagene TRANS-FACTORIAL Multi-Species (XSP1) HepG2 Assay for mouse Peroxisome Proliferator-activated Receptor gamma (PPARg) (AID 2283802). The method in brief:
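HepG2 cells transiently transfected with GAL4-UAS reporter units driven by mouse PPARg–GAL4 chimera; 3 nM 6-alpha-fluorotestosterone present. After 24 h dosing, reporter mRNA quantified by RT-PCR, fluorescent labelling and capillary electrophoresis; gain of signal versus DMSO.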

For assay [5], the target named is Nuclear receptor subfamily 1 group I member 2 (Mus musculus) (UniProt O54915). Kind of assay: ATG_mPXR_XSP1: Attagene TRANS-FACTORIAL Multi-Species (XSP1) HepG2 Assay for mouse Pregnane X Receptor (PXR) (AID 2283803). The method, boiled down: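 Transiently transfected HepG2 cells expressing a receptor-Gal4 chimera drive a GAL4-UAS reporter; 3 nM 6-alpha-fluorotestosterone included. Reporter mRNA read 24 h post-dose by RT-PCR and capillary electrophoresis; gain of signal relative to DMSO.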
Chain of Nuclear receptor subfamily 1 group I member 2 (Mus musculus) (O54915 whole entry, looked up, the tested form may be a part): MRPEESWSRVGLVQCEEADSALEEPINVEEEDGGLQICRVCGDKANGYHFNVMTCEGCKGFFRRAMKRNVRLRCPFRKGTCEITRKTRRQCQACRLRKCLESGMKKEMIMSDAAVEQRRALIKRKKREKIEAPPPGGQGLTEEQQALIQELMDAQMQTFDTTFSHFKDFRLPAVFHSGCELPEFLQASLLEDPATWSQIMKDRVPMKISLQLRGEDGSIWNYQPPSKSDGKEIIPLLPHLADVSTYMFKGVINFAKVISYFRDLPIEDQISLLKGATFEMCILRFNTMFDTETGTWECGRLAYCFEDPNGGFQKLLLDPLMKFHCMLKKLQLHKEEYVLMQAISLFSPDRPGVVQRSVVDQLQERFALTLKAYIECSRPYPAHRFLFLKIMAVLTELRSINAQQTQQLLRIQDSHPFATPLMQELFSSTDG

Assay [6] has as its target human Thyroid hormone Receptor alpha (TRa), THRA (gene 7067) (UniProt P10827). Kind of assay: ATG_hTRa_XSP1: Attagene TRANS-FACTORIAL Multi-Species (XSP1) HepG2 Assay for human Thyroid hormone Receptor alpha (TRa) (AID 2283805). The method in brief: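 HepG2 cells transiently transfected with GAL4-UAS reporter units expressing chimeric NR-Gal4 proteins, dosed 24 hours with 3 nM 6-alpha-fluorotestosterone present. Reporter mRNA measured by RT-PCR and capillary electrophoresis; gain of signal fitted versus DMSO.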

In assay [7] the test system is turtle Thyroid Hormone Receptor, alpha (TRa), gene 101949057. Description: ATG_trTRa_XSP1: Attagene TRANS-FACTORIAL Multi-Species (XSP1) HepG2 Assay for turtle Thyroid Hormone Receptor, alpha (TRa) (AID 2283806). The method in brief: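 HepG2 cells transiently transfected with GAL4-UAS reporter units and chimeric receptor-Gal4 constructs, with 3 nM 6-alpha-fluorotestosterone present. Reporter mRNA was quantified 24 h after dosing by RT-PCR, 6-FAM labelling and capillary electrophoresis; gain of signal versus DMSO.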

In assay [8] the target is zebrafish Thyroid Hormone Receptor alpha (TRa), thraa (gene 30670) (UniProt Q98867). Kind of assay: ATG_zfTRa_XSP1: Attagene TRANS-FACTORIAL Multi-Species (XSP1) HepG2 Assay for zebrafish Thyroid Hormone Receptor alpha (TRa) (AID 2283807). The method, boiled down: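 HepG2 cells transiently transfected with GAL4-UAS reporter units including a zebrafish TRa–Gal4 chimera, dosed 24 h with 3 nM 6-alpha-fluorotestosterone present. Reporter mRNA quantified by RT-PCR and capillary electrophoresis; gain versus DMSO.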

The target of assay [9] is human Thyroid hormone Receptor beta (TRb), THRB (gene 7068) (UniProt P10828). Description: ATG_hTRb_XSP1: Attagene TRANS-FACTORIAL Multi-Species (XSP1) HepG2 Assay for human Thyroid hormone Receptor beta (TRb) (AID 2283808). The method, boiled down:
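HepG2 cells transiently transfected with reporter units driving GAL4-UAS reporters for chimeric NR-Gal4 proteins; 24 h chemical exposure with 3 nM 6-alpha-fluorotestosterone present. Reporter mRNA quantified by RT-PCR and capillary electrophoresis, gain of signal versus DMSO.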

The target of assay [10] is zebrafish Thyroid Hormone Receptor beta (TRb), thrb (gene 30607) (UniProt Q9PVE4). Description: ATG_zfTRb_XSP1: Attagene TRANS-FACTORIAL Multi-Species (XSP1) HepG2 Assay for zebrafish Thyroid Hormone Receptor beta (TRb) (AID 2283809). The method, boiled down:
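HepG2 cells transiently transfected with multiplexed GAL4-UAS reporter units expressing chimeric zebrafish TRb–Gal4. Dosed 24 h with 3 nM 6-alpha-fluorotestosterone present; reporter mRNA measured by RT-PCR, HpaI digestion and capillary electrophoresis; gain of signal versus DMSO.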

Assay [11] can be described thus: ATG_XTT_Cytotoxicity_XSP1: Cytotoxicity Assessment in the Attagene TRANS-FACTORIAL Multi-Species (XSP1) HepG2 Assay (AID 2283810). The method, boiled down:
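XTT viability readout taken at 24 hours post-dosing in HepG2 liver cells co-treated with 3 nM 6-alpha-fluorotestosterone. Signal loss relative to DMSO controls reflects cytotoxicity.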

Assay [12] in a line: ATG_M_06_XSP2: Attagene TRANS-FACTORIAL Multi-Species (XSP2) HepG2 Assay for M06 Transcription Factor (Internal Marker) (AID 2283811).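 Note: hits are increases in signal above the DMSO baseline.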 The method, boiled down:
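HepG2, multiplexed reporter transfection; 24 h dosing; AR stimulated with 3 nM 6-alpha-fluorotestosterone + 1.5 nM norgestrel; RNA → RT-PCR → 6-FAM primer extension → HpaI → CE. Positive direction vs DMSO.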

The target of assay [13] is Estrogen receptor beta (Homo sapiens) (UniProt Q92731). Kind of assay: ATG_hERb_XSP2: Attagene TRANS-FACTORIAL Multi-Species (XSP2) HepG2 Assay for human Estrogen Receptor (ERb) (AID 2283813).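 Note: actives raise reporter mRNA above DMSO so AC50 reflects agonist induction.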 The method, boiled down: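 HepG2 cells transiently transfected with GAL4-UAS reporter units and chimeric human ERb-Gal4, 24 h exposure. Reporter mRNA quantified by RT-PCR with FAM labelling, HpaI digestion and capillary electrophoresis; gain of signal versus DMSO.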

The target in assay [14] is zebrafish Estrogen Receptor (ER1), esr1 (gene 259252) (UniProt P57717). Kind of assay: ATG_zfER1_XSP2: Attagene TRANS-FACTORIAL Multi-Species (XSP2) HepG2 Assay for zebrafish Estrogen Receptor (ER1) (AID 2283816). The method, boiled down:
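HepG2 cells transiently transfected with a GAL4-UAS reporter and a chimeric zebrafish ER1-Gal4 construct, dosed 24 h. Reporter mRNA quantified by RT-PCR, labelling, HpaI digestion and capillary electrophoresis, relative to DMSO.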

For assay [15], the target named is chicken Estrogen Receptor (ERa), ESR1 (gene 396099) (UniProt P06212). Description: ATG_chERa_XSP2: Attagene TRANS-FACTORIAL Multi-Species (XSP2) HepG2 Assay for chicken Estrogen Receptor (ERa) (AID 2283817).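 Note: actives raise reporter signal above DMSO so AC50 reflects ER activation.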 The method, boiled down:
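Transient MRTU transfection of HepG2 → 24 h chemical dosing → TriZol RNA, oligo(dT) RT → PCR, 6-FAM primer extension, HpaI digest → CE quantitation of chicken ERa-Gal4-driven reporter mRNA. Positive direction vs DMSO.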

Assay [16] relates to zebrafish Estrogen Receptor (ER2a), gene 317734. Kind of assay: ATG_zfER2a_XSP2: Attagene TRANS-FACTORIAL Multi-Species (XSP2) HepG2 Assay for zebrafish Estrogen Receptor (ER2a) (AID 2283818).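 Note: hits raise reporter mRNA so AC50 reflects activation of zebrafish ER2a.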 The method in brief: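 HepG2 cells transiently transfected with GAL4-UAS reporter units and chimeric zebrafish ER2a-Gal4, exposed 24 h; medium contains 3 nM 6-alpha-fluorotestosterone and 1.5 nM norgestrel. Reporter mRNA quantified by RT-PCR, HpaI digestion, capillary electrophoresis; gain versus DMSO.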

Assay [17] can be described thus: ATG_M_19_XSP1: Attagene TRANS-FACTORIAL Multi-Species (XSP1) HepG2 Assay for M19 Transcription Factor (Internal Marker) (AID 2283798). The method, boiled down: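 HepG2 cells transiently transfected with multiplexed GAL4-UAS reporter units, dosed 24 h with 3 nM 6-alpha-fluorotestosterone present for partial AR stimulation. Reporter mRNA measured by RT-PCR with capillary electrophoresis; gain-of-signal fitted relative to DMSO.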

For assay [18], the target named is frog Thyroid hormone Receptor alpha (TRa), thra-a (gene 397942) (UniProt P15204). Kind of assay: ATG_frTRa_XSP1: Attagene TRANS-FACTORIAL Multi-Species (XSP1) HepG2 Assay for frog Thyroid hormone Receptor alpha (TRa) (AID 2283804). The method in brief:
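HepG2 cells transiently transfected with frog TRa-GAL4 chimeric reporter units, dosed 24 hr with 3 nM 6-alpha-fluorotestosterone present; reporter mRNA quantified by RT-PCR, fluorescent labelling and capillary electrophoresis, gain of signal versus DMSO.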

The target in assay [19] is GAL4 Transcription Factor (Internal Marker), GAL4 (gene 855828) (UniProt P04386). Description: ATG_GAL4_XSP2: Attagene TRANS-FACTORIAL Multi-Species (XSP2) HepG2 Assay for GAL4 Transcription Factor (Internal Marker) (AID 2283814).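 Note: GAL4 reporter mRNA background control in MRTU transfected cells not a receptor target.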 The method, boiled down: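 HepG2 cells transiently transfected with GAL4-UAS reporter units, stimulated with 3 nM 6-alpha-fluorotestosterone plus 1.5 nM norgestrel, dosed 24 h. Reporter mRNA by RT-PCR/capillary electrophoresis; gain-of-signal fit versus DMSO, background control.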
Chain of GAL4 Transcription Factor (Internal Marker), GAL4 (gene 855828) (P04386 whole entry, looked up, the tested form may be a part): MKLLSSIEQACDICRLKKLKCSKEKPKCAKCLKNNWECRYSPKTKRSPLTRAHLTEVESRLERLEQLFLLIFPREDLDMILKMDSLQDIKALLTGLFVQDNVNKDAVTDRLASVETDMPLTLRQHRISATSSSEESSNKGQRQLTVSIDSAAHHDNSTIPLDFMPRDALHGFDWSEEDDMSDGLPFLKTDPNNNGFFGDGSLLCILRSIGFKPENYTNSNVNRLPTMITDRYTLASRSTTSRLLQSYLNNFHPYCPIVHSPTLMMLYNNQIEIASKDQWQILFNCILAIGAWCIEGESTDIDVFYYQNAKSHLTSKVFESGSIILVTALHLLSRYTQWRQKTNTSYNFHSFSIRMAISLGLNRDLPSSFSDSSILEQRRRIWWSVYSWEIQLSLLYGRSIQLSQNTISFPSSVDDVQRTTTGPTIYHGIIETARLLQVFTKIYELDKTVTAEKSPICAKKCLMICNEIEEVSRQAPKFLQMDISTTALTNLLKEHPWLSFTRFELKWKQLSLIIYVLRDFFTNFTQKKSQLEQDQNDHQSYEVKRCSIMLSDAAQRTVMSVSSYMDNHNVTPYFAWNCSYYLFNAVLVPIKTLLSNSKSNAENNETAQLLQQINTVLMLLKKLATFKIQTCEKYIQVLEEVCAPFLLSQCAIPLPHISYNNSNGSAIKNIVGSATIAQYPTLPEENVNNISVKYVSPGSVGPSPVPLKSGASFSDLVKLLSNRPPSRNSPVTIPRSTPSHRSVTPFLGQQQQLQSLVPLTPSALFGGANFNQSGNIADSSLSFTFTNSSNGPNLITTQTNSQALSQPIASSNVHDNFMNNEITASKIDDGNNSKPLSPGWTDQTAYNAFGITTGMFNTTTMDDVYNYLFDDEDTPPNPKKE

Molecules are shown by their SMILES. Records with an inconclusive call do not appear. Activity calls are given as the source filed them. Rule for the calls: active = hit-call score of the fitted dose curve at least 0.9, where 1 is the maximum; inconclusive = response in the unintended direction; inactive = score below 0.9.

Chain of zebrafish Estrogen Receptor (ER1), esr1 (gene 259252) (P57717 whole entry, looked up, the tested form may be a part): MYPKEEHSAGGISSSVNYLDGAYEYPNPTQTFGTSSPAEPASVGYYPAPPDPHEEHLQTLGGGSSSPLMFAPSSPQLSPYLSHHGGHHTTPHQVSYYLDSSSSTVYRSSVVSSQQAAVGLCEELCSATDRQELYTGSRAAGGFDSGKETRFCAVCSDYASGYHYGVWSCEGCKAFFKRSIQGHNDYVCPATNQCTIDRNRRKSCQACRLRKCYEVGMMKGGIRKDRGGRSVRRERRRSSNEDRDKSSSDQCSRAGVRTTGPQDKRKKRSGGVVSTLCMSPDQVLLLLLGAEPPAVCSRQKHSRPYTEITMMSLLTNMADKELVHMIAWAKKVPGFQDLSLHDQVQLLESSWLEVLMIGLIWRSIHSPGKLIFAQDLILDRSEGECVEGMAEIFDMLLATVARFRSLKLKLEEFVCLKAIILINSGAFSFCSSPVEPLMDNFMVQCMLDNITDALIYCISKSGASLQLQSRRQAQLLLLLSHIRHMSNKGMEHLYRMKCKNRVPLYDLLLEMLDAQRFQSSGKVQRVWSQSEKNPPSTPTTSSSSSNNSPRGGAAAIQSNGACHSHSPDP
Chain of human Thyroid hormone Receptor alpha (TRa), THRA (gene 7067) (P10827 whole entry, looked up, the tested form may be a part): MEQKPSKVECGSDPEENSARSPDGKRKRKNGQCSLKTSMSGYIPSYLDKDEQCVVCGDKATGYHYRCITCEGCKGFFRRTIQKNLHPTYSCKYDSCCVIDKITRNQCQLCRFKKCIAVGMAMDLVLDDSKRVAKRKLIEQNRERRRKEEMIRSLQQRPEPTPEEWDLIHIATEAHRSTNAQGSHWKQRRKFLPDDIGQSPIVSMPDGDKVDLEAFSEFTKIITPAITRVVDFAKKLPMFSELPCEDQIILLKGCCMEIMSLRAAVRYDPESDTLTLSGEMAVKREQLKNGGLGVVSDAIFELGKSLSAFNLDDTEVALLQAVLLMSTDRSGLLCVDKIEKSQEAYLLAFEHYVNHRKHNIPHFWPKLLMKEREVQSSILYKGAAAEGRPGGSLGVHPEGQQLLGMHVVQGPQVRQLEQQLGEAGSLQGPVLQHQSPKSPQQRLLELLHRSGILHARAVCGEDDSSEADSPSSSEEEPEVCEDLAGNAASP
Chain of chicken Estrogen Receptor (ERa), ESR1 (gene 396099) (P06212 whole entry, looked up, the tested form may be a part): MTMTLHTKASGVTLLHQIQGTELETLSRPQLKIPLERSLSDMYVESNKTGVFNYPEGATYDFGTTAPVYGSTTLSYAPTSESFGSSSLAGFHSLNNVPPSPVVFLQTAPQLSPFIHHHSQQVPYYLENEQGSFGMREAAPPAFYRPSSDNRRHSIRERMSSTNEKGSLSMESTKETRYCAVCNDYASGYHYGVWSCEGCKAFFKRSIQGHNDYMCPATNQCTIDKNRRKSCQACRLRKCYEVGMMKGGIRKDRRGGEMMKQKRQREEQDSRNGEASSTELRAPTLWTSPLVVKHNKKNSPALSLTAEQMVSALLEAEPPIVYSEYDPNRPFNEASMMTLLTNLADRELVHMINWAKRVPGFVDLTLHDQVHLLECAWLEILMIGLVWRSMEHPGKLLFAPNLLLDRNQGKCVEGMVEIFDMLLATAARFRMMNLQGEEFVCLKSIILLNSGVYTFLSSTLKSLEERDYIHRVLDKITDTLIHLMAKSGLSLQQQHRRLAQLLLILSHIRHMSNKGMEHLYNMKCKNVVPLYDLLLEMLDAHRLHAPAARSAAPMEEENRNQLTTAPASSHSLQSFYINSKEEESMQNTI
Chain of mouse Peroxisome Proliferator-activated Receptor gamma (PPARg), Pparg (gene 19016) (P37238 whole entry, looked up, the tested form may be a part): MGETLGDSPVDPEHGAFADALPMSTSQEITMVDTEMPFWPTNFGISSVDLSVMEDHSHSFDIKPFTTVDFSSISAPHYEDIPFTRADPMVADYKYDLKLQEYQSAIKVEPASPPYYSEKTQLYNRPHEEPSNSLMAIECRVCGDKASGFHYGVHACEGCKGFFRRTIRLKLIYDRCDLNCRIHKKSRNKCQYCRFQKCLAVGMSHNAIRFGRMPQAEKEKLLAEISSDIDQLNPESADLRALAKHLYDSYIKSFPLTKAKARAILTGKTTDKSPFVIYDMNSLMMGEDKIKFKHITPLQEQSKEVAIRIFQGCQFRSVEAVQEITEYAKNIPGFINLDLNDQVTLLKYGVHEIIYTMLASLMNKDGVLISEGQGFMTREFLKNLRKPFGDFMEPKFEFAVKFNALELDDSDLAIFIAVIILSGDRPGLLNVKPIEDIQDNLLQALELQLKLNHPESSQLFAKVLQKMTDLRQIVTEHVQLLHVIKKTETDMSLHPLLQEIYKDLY
Chain of human Thyroid hormone Receptor beta (TRb), THRB (gene 7068) (P10828 whole entry, looked up, the tested form may be a part): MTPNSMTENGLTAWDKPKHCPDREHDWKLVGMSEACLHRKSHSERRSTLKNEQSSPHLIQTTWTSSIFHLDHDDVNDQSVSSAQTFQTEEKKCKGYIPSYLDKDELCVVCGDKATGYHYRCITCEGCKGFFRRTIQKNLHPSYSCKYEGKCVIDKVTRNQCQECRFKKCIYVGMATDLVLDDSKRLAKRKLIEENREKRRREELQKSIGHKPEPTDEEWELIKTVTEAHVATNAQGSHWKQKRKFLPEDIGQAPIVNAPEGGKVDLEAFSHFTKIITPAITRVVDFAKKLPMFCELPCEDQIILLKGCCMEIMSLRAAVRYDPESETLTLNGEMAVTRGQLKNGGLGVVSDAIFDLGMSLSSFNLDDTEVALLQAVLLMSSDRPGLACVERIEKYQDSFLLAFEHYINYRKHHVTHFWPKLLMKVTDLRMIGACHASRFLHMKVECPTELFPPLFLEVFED
Chain of zebrafish Thyroid Hormone Receptor beta (TRb), thrb (gene 30607) (Q9PVE4 whole entry, looked up, the tested form may be a part): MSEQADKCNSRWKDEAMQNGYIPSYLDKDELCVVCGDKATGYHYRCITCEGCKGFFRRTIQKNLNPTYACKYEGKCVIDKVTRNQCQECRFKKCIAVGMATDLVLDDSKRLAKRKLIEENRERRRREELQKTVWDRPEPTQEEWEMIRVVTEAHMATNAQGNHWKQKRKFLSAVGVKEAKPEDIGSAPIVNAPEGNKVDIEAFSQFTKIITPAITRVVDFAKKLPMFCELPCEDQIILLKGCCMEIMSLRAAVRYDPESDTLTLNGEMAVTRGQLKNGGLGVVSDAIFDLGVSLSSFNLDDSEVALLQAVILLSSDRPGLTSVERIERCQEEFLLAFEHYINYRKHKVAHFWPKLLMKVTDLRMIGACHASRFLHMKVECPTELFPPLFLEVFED

Turning to `COP(=S)(OC)Oc1ccc([N+](=O)[O-])c(C)c1`, the result in [1], in assay [3], in assay [6], in assay [7], in assay [8] and in assay [9] was inactive. The compound was called inactive in assay [10], in assay [11], in assay [12] and in assay [14]. The AC50 (commonly the midpoint of the concentration-response curve, whichever way the signal moves) was 64.4 µM (active) in assay [2]; 100 µM (active) in assay [4]; 27.4 µM (active) in [5]; 47.5 µM (active) in assay [13]; 38.3 µM (active) in assay [15]; 44.9 µM (active) in assay [16].
Consider `CC(C)NC(=O)N1CC(=O)N(c2cc(Cl)cc(Cl)c2)C1=O`, for which the outcome in assay [17], in [1], in assay [18], in [7], in assay [9] and in assay [10] was inactive. Further, the compound was called inactive in assay [11], in [12], in assay [19], in assay [14], in assay [15] and in [16]. Besides, the AC50 in assay [2] is 31.3 µM (active); in assay [4] it was 30.4 µM (active); in [5] it was 12 µM (active).
Take `CC1(C)CCC(=Cc2ccc(Cl)cc2)C1(O)Cn1cncn1` (stereo unspecified): the result in assay [17], in [1], in assay [2], in assay [4], in assay [18] and in assay [6] was inactive. In addition, the compound was called inactive in [7], in assay [8], in assay [9], in assay [10], in assay [11] and in assay [13]. The compound was classed as inactive in assay [19], in assay [14] and in assay [16]. Also, the concentration at half-maximal activity (AC50) is 5.78 µM (active) in assay [5] and 27.6 µM (active) in [15].
For the compound `CSC(=O)c1c(C(F)F)nc(C(F)(F)F)c(C(=O)SC)c1CC(C)C`, the compound was classed as inactive in assay [17], in assay [1], in [3], in [6], in assay [10] and in assay [11]. In addition, the result in [19], in [14], in assay [15] and in assay [16] was inactive. Also, the AC50 was 7.26 µM (active) in assay [2], 3.94 µM (active) in assay [4] and 0.139 µM (active) in [5].
